Measured values published in the supplement of paper PMC11732987, “Enantioselective OTUD7B fragment discovery through chemoproteomics screening and high-throughput optimisation” (Communications Chemistry, 2025).

Tests used:
Assay in all cases: log2 ratio of Biotin-Ahx-Ub-VS probe labelling (fragment/DMSO); higher = less target engagement (more negative = stronger competition), active = hit call of the paper (q ≤ 0.05, log2 ratio ≤ -1)
Conditions in all cases: compound concentration: 200 uM; treatment time: 3 h
[1] = target: T1, OTUD6B (UniProt Q8N6M0)
T1 sequence (whole entry): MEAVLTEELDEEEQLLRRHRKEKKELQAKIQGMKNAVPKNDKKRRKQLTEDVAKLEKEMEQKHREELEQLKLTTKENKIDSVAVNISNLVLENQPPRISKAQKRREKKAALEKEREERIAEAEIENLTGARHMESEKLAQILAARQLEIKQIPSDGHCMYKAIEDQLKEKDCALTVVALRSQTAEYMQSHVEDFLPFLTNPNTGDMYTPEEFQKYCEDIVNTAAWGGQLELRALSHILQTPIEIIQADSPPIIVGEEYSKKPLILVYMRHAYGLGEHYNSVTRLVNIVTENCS
Procedure, shortened: (§1)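 Fragment (200 µM) or vehicle was incubated for 3 h with triplicate HEK293T lysate samples of 495 µg, which were then treated with Biotin-Ahx-Ub-VS at 0.5 µM final for 1 h. Labelled DUBs were enriched on NeutrAvidin, digested with LysC and trypsin, and analysed by diaPASEF LC-MS/MS. Values are average log2 fragment/vehicle ratios from an unpaired t-test on global-median-normalised Spectronaut label-free quantities, using proteins with ≥2 unique peptides.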

[2] = target: T2, OTUD7B (UniProt Q6GQQ9)
T2 sequence (whole entry): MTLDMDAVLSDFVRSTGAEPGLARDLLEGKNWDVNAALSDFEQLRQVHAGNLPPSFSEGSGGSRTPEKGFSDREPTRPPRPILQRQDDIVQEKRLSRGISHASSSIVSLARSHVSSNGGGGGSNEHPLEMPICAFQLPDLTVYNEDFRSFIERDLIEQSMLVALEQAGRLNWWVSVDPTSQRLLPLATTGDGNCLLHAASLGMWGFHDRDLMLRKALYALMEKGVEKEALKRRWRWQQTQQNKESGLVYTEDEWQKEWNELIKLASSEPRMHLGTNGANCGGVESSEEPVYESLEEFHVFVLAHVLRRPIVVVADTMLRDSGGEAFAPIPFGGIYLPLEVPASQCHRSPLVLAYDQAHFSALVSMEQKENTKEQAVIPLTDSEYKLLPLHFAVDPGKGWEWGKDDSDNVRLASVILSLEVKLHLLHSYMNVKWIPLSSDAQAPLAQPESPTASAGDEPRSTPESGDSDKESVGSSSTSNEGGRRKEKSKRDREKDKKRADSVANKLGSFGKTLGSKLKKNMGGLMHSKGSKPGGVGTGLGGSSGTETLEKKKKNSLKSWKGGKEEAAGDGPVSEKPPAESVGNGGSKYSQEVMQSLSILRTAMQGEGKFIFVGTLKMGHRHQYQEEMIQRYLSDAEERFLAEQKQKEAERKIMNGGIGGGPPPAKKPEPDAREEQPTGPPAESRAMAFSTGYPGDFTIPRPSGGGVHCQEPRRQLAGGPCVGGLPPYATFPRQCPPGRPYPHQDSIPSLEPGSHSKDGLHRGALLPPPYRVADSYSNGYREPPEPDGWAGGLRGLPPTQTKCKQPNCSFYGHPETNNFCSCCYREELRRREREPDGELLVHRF
Procedure, shortened: as §1

[3] = target: PRPF8 (UniProt Q6P2Q9)
Procedure, shortened: as §1

[4] = target: T3, PSMD7 (UniProt P51665)
T3 sequence (whole entry): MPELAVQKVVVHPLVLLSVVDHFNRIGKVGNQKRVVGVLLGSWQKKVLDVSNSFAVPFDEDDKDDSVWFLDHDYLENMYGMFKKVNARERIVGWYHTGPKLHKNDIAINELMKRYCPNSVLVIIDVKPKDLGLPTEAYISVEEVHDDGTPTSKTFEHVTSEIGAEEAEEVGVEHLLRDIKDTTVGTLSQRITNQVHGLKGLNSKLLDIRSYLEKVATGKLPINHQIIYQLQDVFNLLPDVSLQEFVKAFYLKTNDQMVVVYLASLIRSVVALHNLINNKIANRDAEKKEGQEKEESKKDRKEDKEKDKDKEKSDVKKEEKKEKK
Procedure, shortened: as §1

[5] = target: UCHL1 (UniProt P09936)
Chain of UCHL1 (P09936 whole entry, looked up): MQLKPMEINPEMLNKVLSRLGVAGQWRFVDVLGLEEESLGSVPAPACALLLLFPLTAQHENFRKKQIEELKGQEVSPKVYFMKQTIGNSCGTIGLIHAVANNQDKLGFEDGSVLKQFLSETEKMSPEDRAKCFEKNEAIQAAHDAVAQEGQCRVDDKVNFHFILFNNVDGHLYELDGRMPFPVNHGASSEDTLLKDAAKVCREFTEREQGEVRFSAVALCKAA
Procedure, shortened: as §1

[6] = target: T4, UCHL3 (UniProt P15374)
T4 sequence (whole entry): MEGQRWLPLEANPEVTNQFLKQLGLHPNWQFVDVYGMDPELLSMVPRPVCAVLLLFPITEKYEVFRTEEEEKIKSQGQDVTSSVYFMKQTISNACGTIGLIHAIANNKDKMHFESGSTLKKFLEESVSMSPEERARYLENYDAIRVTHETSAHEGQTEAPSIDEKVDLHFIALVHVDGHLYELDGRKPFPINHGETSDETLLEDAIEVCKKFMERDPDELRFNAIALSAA
Procedure, shortened: as §1

[7] = target: T5, UCHL5 (UniProt Q9Y5K5)
T5 sequence (whole entry): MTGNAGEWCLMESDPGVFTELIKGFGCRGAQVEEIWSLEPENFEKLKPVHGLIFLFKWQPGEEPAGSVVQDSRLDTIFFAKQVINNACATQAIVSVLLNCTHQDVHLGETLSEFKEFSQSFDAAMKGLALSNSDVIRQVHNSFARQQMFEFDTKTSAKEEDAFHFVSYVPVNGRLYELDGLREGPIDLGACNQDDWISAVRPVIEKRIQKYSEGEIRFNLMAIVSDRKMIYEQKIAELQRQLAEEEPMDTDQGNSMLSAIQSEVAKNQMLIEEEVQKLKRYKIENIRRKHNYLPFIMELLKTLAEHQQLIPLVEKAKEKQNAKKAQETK
Procedure, shortened: as §1

[8] = target: USP10 (UniProt Q14694)
Chain of USP10 (Q14694 whole entry): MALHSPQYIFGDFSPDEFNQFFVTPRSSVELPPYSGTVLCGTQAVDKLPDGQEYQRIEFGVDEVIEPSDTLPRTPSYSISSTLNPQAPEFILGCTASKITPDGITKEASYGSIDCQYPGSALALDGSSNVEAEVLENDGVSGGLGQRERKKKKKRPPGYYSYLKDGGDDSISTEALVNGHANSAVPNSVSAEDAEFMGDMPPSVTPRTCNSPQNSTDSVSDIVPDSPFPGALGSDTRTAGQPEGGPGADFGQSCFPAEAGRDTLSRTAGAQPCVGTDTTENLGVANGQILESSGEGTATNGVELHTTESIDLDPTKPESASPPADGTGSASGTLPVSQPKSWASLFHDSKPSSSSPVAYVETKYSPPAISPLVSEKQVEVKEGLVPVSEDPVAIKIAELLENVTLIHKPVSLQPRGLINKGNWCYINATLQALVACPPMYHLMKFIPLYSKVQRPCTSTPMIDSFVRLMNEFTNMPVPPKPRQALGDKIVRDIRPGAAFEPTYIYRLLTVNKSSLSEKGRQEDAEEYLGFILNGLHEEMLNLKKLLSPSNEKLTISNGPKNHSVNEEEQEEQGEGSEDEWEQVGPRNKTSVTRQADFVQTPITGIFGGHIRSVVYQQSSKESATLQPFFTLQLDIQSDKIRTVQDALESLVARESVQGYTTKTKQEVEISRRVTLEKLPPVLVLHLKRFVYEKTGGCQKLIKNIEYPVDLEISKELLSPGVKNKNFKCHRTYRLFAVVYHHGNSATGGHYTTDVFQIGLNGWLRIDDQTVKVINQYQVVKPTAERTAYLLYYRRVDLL
Procedure, shortened: as §1

[9] = target: T6, USP15 (UniProt Q9Y4E8)
T6 sequence (whole entry): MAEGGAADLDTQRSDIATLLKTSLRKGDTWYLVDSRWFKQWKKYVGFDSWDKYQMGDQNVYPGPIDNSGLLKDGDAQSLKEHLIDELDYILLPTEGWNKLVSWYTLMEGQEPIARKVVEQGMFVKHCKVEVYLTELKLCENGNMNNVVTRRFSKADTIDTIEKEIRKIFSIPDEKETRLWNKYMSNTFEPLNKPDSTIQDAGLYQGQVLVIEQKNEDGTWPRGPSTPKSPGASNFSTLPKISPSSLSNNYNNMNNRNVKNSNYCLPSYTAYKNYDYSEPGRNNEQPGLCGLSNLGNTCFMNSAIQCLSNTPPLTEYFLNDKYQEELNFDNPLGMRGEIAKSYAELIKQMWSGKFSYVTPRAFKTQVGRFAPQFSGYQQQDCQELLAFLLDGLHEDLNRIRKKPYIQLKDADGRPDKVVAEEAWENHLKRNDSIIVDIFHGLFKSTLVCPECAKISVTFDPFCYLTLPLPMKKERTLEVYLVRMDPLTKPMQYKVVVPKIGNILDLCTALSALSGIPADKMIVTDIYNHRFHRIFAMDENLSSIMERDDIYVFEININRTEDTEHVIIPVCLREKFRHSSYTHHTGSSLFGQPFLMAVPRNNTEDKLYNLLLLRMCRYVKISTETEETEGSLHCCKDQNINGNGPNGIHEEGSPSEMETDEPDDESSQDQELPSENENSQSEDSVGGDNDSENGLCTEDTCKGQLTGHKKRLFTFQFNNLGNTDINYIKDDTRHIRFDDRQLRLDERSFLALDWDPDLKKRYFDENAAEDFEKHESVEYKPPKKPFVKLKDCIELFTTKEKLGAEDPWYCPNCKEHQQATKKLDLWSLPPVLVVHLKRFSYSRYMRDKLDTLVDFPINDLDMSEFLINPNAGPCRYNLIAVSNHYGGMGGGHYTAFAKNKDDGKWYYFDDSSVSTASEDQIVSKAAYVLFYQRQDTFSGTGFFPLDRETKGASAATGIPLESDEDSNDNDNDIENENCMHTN
Procedure, shortened: as §1

[10] = target: USP16 (UniProt Q9Y5T5)
Chain of USP16 (Q9Y5T5 whole entry, looked up): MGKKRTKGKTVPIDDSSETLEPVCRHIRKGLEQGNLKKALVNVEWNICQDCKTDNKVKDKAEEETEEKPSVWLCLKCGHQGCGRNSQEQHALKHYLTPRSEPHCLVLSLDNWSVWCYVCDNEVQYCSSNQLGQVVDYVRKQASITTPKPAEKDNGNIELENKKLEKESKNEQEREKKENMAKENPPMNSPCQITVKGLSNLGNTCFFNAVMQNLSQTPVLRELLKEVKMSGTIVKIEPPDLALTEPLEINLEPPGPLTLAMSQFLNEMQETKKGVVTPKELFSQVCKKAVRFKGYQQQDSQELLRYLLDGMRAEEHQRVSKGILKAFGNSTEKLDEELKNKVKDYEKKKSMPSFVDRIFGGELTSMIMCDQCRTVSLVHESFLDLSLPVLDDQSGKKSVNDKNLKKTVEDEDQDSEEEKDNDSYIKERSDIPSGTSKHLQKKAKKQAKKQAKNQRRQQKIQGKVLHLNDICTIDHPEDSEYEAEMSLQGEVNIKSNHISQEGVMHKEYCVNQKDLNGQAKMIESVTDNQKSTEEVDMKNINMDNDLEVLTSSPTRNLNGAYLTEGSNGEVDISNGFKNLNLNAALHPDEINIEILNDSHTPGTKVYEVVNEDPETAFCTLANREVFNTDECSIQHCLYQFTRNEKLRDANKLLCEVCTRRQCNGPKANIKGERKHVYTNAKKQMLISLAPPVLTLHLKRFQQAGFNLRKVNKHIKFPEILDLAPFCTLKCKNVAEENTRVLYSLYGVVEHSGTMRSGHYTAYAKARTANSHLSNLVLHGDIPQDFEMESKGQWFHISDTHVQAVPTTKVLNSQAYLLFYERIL
Procedure, shortened: as §1

Measured: log2 ratio of Biotin-Ahx-Ub-VS probe labelling

O=C(CCl)N1CCC(C(=O)N2CCCCCC2)CC1
active: [5] -1.19
inactive: [1] 0.0239 | [2] -0.19 | [3] 0.0601 | [4] -0.0463 | [6] 0.241 | [7] -0.191 | [8] -0.0405 | [9] -0.115 | [10] -0.164
